High-throughput results as filed in PubChem.
SKKanGAS inh: S. pyogenes SKKanGAS growth inhibitors in kanamycin, primary screen, streptokinase expression inhibitor project, SKKanGAS strain, BacTiter-Glo luminescence | 6 h | inhibition, % at 7.5 µM | 1.3% of 300,000 active | AID 1662, 2009;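 active = mean replicate score, as percent of positive control median, at least 50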;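 note: strain carries kanamycin resistance gene driven by streptokinase promoter and grows in 40 µg/ml kanamycin; loss of luminescence reflects streptokinase promoter inhibition or plain growth inhibition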
EBI2 antag: EBI2 receptor antagonists, beta-arrestin recruitment, primary screen, cell-based, luminescence, 7a,25-OHC stimulation, uHTS | 7a,25-OHC stimulated | inhibition, % at 5 µM | 0.81% of 360,000 active | G-protein coupled receptor 183 (Homo sapiens), P32249; in the data active = inhibition above about 38%;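 note: enzyme fragment complementation signal reports receptor beta-arrestin coupling in cells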
Target sequence (P32249 whole entry, looked up, the tested form may be a part): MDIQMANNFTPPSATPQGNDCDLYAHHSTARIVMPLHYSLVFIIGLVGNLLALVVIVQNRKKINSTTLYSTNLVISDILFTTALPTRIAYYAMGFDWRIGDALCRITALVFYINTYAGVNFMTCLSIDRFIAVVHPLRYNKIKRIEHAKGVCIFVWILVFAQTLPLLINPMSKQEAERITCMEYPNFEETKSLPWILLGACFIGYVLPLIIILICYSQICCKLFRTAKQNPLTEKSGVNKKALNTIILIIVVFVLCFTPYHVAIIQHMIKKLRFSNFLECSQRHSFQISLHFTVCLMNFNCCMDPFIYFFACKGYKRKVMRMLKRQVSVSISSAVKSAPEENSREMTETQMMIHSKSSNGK
PfHsp90 yeast 2: growth inhibition of PfHsp90-expressing yeast, primary screen, antimalarial PfHsp90 inhibitor project, S. cerevisiae, BacTiter-Glo luminescence, single point, set 2. 0.32% of 310,000 active. BacTiter-Glo ATP, 48 h; yeast lacking PDR1 and PDR3 efflux regulators. inhibition, % at 9.4 µM;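 active = every replicate shows inhibition above about 80%, whatever the replicate mean, limit read from the data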
TIM10 inh: growth inhibitors of isogenic TIM10 control yeast, primary screen, counter-screen for tim10-1 yeast inhibitor project, luminescence, uHTS; S. cerevisiae TIM10 strain growth, BacTiter-Glo luminescence, 24 h; inhibition, % at 10 µM; AID 463195, 2010; 1.4% of 330,000 active;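 active = inhibition of 40% or more at the single tested concentration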;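 note: wild-type TIM10 isogenic control strain grown at permissive 25 °C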
tim23-1 inh: growth inhibitors of tim23-1 mutant yeast, primary screen, luminescence, uHTS; AID 463212, 2010; 1.3% of 330,000 active; S. cerevisiae tim23-1 growth, BacTiter-Glo luminescence, 24 h; inhibition, % at 20 µM;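 active = growth inhibition of the mutant yeast at or above 50%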;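 note: temperature-sensitive mutant grown at 25 °C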
tim10-1 inh: growth inhibitors of tim10-1 mutant yeast, primary screen, luminescence, uHTS | S. cerevisiae tim10-1 ts strain growth, BacTiter-Glo, 24 h | 2.2% of 330,000 active | inhibition, % at 20 µM;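 active = inhibition of at least 40%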;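 note: mutant grown at 25 °C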
tim23-1 confirm: tim23-1 mutant yeast growth inhibitors, confirmation, luminescence, single concentration. shares compounds with tim23-1 inh. S. cerevisiae tim23-1 growth, BacTiter-Glo luminescence, 24 h. inhibition, % at 20 µM. 83% of 4,400 active. AID 463218, 2010;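 active = inhibition above about 39% in either of two replicate wells at 20 µM, limit read from the data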;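 note: temperature-sensitive tim23-1 mutant grown at 25 °C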
Each line names hits and unclear results; the compound was inactive in the other large screens (follow-up assays come after a bar, where shown). Hits are enriched below; roughly 4.7% of the tested compounds scored in any of these assays.

O=C(O)c1ccc(N/N=C/c2ccc(-c3ccc(Br)cc3)o2)cc1	SKKanGAS inh inconclusive, tim23-1 inh 52 | tim23-1 confirm 47
CC(C)=CCc1cc(-c2oc3cc(O)cc(O)c3c(=O)c2O)ccc1O	tim23-1 inh 51 (no result: PfHsp90 yeast 2) | tim23-1 confirm 51
C=CCNC1=C(Cl)C(=O)c2ccccc2C1=O	tim23-1 inh 54.2 | tim23-1 confirm 44.1
Cc1cc(NC(=O)CN2CCc3ccccc3C2)nc2c1c(=O)oc1ccccc12	tim23-1 inh 53 | tim23-1 confirm 62
CC(C)(C)c1nnc(N/N=C/c2ccccc2O)n(N)c1=O	EBI2 antag 81, tim23-1 inh 62 | tim23-1 confirm 47
Cn1ccnc1C(=O)c1cc(SCC(=O)NC2CC2)nc2ccccc12	none
Cc1ccccc1NC(=S)NC(=O)/C=C/c1ccco1	tim23-1 inh 55 | tim23-1 confirm inactive
CNc1cc(CSc2ccc(Cl)cc2)nc(C)n1	none
O=c1c(O)c(-c2ccccc2)oc2cc(O)cc(O)c12	tim23-1 inh 58 (no result: SKKanGAS inh) | tim23-1 confirm 61
C[C@@H]1C(c2cccc(Cl)c2)=NN(c2ccccc2)[C@H]1C(=O)N1CCOC1=O	none (no result: SKKanGAS inh)
O=C(O/N=C(\c1ccccc1)c1ccncc1)c1ccccc1Cl	tim23-1 inh 52.0 | tim23-1 confirm 52.7
Cc1onc(-c2c(Cl)cccc2Cl)c1C(=O)N1CCN(c2ccc(F)cc2)CC1	none
CCOC(=O)c1ccc(NC(=O)CN(C)S(=O)(=O)c2ccc(Br)s2)cc1	none
CC(/C=N/n1c(-c2cccnc2)n[nH]c1=S)=C\c1ccccc1	none
COc1ccc(C(=O)/C=C/c2cc(OC)c(O)c(OC)c2)c(F)c1	none
COc1cccc(-c2nn3c(-c4cc(C)[nH]n4)nnc3s2)c1	none
Cc1[nH]nc(-c2ccc(O)cc2O)c1-c1ccc(Cl)cc1	none
C(=N\Nc1nc2ccccc2[nH]1)/c1ccc2c(c1)OCO2	none (no result: TIM10 inh, tim23-1 inh, tim10-1 inh)
C[C@@H]1C(c2ccccc2)=NN(c2ccccc2)[C@H]1C(=O)N1CCOC1=O	tim23-1 inh 54.2 (no result: SKKanGAS inh) | tim23-1 confirm inactive
C[C@@]12C(=O)Nc3cc(F)c(F)cc3C(=O)N1[C@H]1c3cc(Cl)ccc3OC[C@@H]1[C@@H]2c1ccccc1	tim23-1 inh 51 (no result: SKKanGAS inh) | tim23-1 confirm 44
COCCCN(C(=S)Nc1cc(Cl)cc(Cl)c1)C(C)c1ccccn1 (stereo not drawn)	tim23-1 inh 63 | tim23-1 confirm 53
CCCN1CCC(=O)N(CCOc2ccccc2)CC1	none
O=C(NN=C1c2ccccc2-c2ccccc21)c1ccccc1	tim23-1 inh 50 | tim23-1 confirm 66
O=[N+]([O-])c1cc(O)c2ncccc2c1	SKKanGAS inh inconclusive, tim23-1 inh 66.9 (no result: EBI2 antag, PfHsp90 yeast 2) | tim23-1 confirm 70.2
COCCNc1oc(/C=C/c2cccc(OC)c2)nc1S(=O)(=O)c1ccccc1	none (no result: SKKanGAS inh, PfHsp90 yeast 2, TIM10 inh, tim23-1 inh, tim10-1 inh)
Nc1ccccc1C(=O)NNc1c2ccccc2nc2ccccc12	none
O=S(=O)(Nc1nc2c(s1)CCCC2)c1ccc2ccccc2c1	none
CCOP(=O)(OCC)/C(=N/OC(=O)c1ccc(Cl)cc1Cl)C(N)=O	none
Cc1noc(C)c1CSc1nc2ccccc2c(=O)n1-c1ccccc1	tim23-1 inh 52 | tim23-1 confirm 45
O=C1C=C(c2cccc(Cl)c2O)C[C@@H](c2ccc3c(c2)OCO3)C1	tim23-1 inh 67 (no result: SKKanGAS inh) | tim23-1 confirm 54
Cc1cccc(N2CCN(CCNC(=O)c3cc4c(s3)CS(=O)(=O)C4)CC2)c1C	none
Cc1ccc(C(=O)Nc2ccc(N3CCOCC3)nc2N2CCOCC2)cc1	none
Cc1ccccc1/C=C1\Oc2ccccc2C1=O	tim23-1 inh 54 (no result: SKKanGAS inh) | tim23-1 confirm 57
COc1ccc([N+](=O)[O-])cc1N(CC(=O)NCCCOC(C)C)S(C)(=O)=O	none
CC1=C(C#N)c2nc(N)c(C#N)c(C)c2/C1=C\c1ccc(OCC(=O)O)c(Cl)c1	tim23-1 inh 54 | tim23-1 confirm 49
O=C1C(Cl)=C(Nc2ccccc2)C(=O)c2ccccc21	none (no result: TIM10 inh, tim23-1 inh, tim10-1 inh)
O=C(CN(Cc1ccccc1)C(=O)CCl)c1cccc(Br)c1	tim23-1 inh 57 (no result: SKKanGAS inh) | tim23-1 confirm 45
Cc1cc(C)c(NC(=O)CS(=O)CC(=O)N2CCN(c3cccc(C)c3C)CC2)c(C)c1 (stereo not drawn)	tim23-1 inh 90 | tim23-1 confirm inactive
C[C@H](CO)N1C[C@H](C)[C@@H](CN(C)S(=O)(=O)c2ccccc2F)Oc2ncc(Br)cc2C1=O	none (no result: SKKanGAS inh, PfHsp90 yeast 2, TIM10 inh, tim23-1 inh, tim10-1 inh)
CCC(C)NC(=O)c1cc2c(=O)n(CC)c3ccccc3c2s1 (stereo not drawn)	tim23-1 inh 52 | tim23-1 confirm 49
Cc1cccc(/C=N/n2c(-c3cc(-c4ccccc4)n[nH]3)n[nH]c2=S)c1	none
CCOc1ccc2nc(NC(=O)Nc3ccccc3)sc2c1	none
OCCn1c(C(F)(F)F)nc2ccccc21	none
COc1cccc(C(=O)NCCS(=O)(=O)N2CCC(C)CC2)c1	none
O=C(CCl)N1c2ccccc2SCC1c1ccccc1 (stereo not drawn)	tim23-1 inh 53.6 | tim23-1 confirm 51.2
COc1ccc(S(N)(=O)=O)cc1C(=O)OCC(=O)N1c2ccccc2NC(=O)C1(C)C	tim23-1 inh 94.1 (no result: SKKanGAS inh) | tim23-1 confirm inactive
Cc1ccc2c(c1)C(=O)N1[C@H]3c4ccccc4OC[C@@H]3[C@H](c3ccccc3)[C@]1(C)C(=O)N2	PfHsp90 yeast 2 105, tim23-1 inh 57 (no result: SKKanGAS inh) | tim23-1 confirm 60
COc1ccc(CCNC(=S)Nc2ccc(C(C)C)cc2)cc1	tim23-1 inh 51 | tim23-1 confirm inactive
Cc1c(NCc2cc(Cl)cc(Cl)c2O)c(=O)n(-c2ccccc2)n1C	SKKanGAS inh 85, tim23-1 inh 55 | tim23-1 confirm inactive
O=C(/C=C\c1ccccc1)Oc1cccc2cccnc12	none
CCC(=O)NC(C)c1cc(Cl)c2cccnc2c1O (stereo not drawn)	tim23-1 inh 55 (no result: SKKanGAS inh) | tim23-1 confirm 58
CCOc1ccc2nc(NC(=O)c3ccco3)sc2c1	tim23-1 inh 55.2 | tim23-1 confirm 57.1
COc1ccc(/C=C2/C(=O)N(c3ccccc3)N=C2C)cc1Br	tim23-1 inh 56 | tim23-1 confirm 45
CCC(c1nnnn1Cc1ccccc1)N1CCN(C/C=C/c2ccccc2)CC1 (stereo not drawn)	none (no result: SKKanGAS inh, PfHsp90 yeast 2, TIM10 inh, tim23-1 inh, tim10-1 inh)
